Data reported in PubChem BioAssay (NCI).
About 83,000 compounds went through this panel and 20% of them were active in at least one assay; those are over-represented in the sample as a whole.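 96-well plates, one dose, 48 hours. Percent growth reported; active if below 10.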 Active and inactive are the calls of the source.

Legend:
Assay in all cases: NCI-60 one-dose screen, 48 h (100 = growth as untreated, 0 = no growth, -100 = all killed)
Settings in all cases: 10 µM
RXF 393 renal = tested on: RXF 393 renal
SK-MEL-5 melanoma = tested on: SK-MEL-5 melanoma
CCRF-CEM leukemia = tested on: CCRF-CEM leukemia
SR leukemia = tested on: SR leukemia
NCI/ADR-RES ovarian = tested on: NCI/ADR-RES ovarian
T-47D breast = tested on: T-47D breast
BT-549 breast = tested on: BT-549 breast
MDA-MB-435 melanoma = tested on: MDA-MB-435 melanoma
SW-620 colon = tested on: SW-620 colon
HCC-2998 colon = tested on: HCC-2998 colon
OVCAR-4 ovarian = tested on: OVCAR-4 ovarian
MCF7 breast = tested on: MCF7 breast
KM12 colon = tested on: KM12 colon
SNB-19 CNS = tested on: SNB-19 CNS
HCT-116 colon = tested on: HCT-116 colon
HOP-92 NSCLC = tested on: HOP-92 NSCLC
ACHN renal = tested on: ACHN renal

Measured: growth

O=C(CC(=O)Nc1ccc(Oc2ncnc3scc(Nc4n[nH]c(=S)s4)c23)cc1)Nc1ccc(Cl)cc1
inactive: RXF 393 renal 94.8% | SK-MEL-5 melanoma 89% | CCRF-CEM leukemia 58.1% | SR leukemia 62.2% | NCI/ADR-RES ovarian 89.6% | T-47D breast 55.1% | BT-549 breast 80.2% | MDA-MB-435 melanoma 83.2% | SW-620 colon 93.5% | HCC-2998 colon 99.8%

O=C(Nc1ccc(OCC(=O)c2ccc(Cl)cc2)cc1)Nc1ccc(Cl)c(C(F)(F)F)c1
active: RXF 393 renal -60.8% | T-47D breast 6.1%
inactive: SK-MEL-5 melanoma 53.8% | SR leukemia 39.5% | OVCAR-4 ovarian 38.1% | NCI/ADR-RES ovarian 57.6% | BT-549 breast 76% | MDA-MB-435 melanoma 51.5% | SW-620 colon 47.7% | MCF7 breast 51.4% | HCC-2998 colon 33.4% | KM12 colon 14.9%

Cc1ccc2sc3c(c2c1)Oc1nc[nH]c(=O)c1C3c1cccc(F)c1 (centres undefined)
inactive: RXF 393 renal 109% | SNB-19 CNS 92.6% | SK-MEL-5 melanoma 96.4% | CCRF-CEM leukemia 107% | NCI/ADR-RES ovarian 100% | T-47D breast 83.9% | BT-549 breast 95.5% | MDA-MB-435 melanoma 96.1% | SW-620 colon 102% | HCT-116 colon 89.3% | HCC-2998 colon 118% | KM12 colon 100%

COc1cc2oc(-c3cccc(C(=O)Nc4ccc(Cl)cc4)c3)cc(=O)c2c(OCCNC(=O)[C@@H](N)CO)c1OC
inactive: RXF 393 renal 41.5% | OVCAR-4 ovarian 86.7% | NCI/ADR-RES ovarian 102% | T-47D breast 31.3% | BT-549 breast 58.9% | MDA-MB-435 melanoma 15.7% | HCT-116 colon 23.6% | HCC-2998 colon 20.5% | KM12 colon 35.2%
active: HOP-92 NSCLC -2.3% | SK-MEL-5 melanoma -81.9% | CCRF-CEM leukemia -37.9% | SW-620 colon -37.7%

Cc1ccc2c(c1)C(=O)/C(=C/c1c[nH]c3ccccc13)S2
inactive: SK-MEL-5 melanoma 59% | CCRF-CEM leukemia 29.2% | NCI/ADR-RES ovarian 71.6% | T-47D breast 33.5% | BT-549 breast 33.8% | MDA-MB-435 melanoma 43.8% | SW-620 colon 28.6% | HCC-2998 colon 65.8% | KM12 colon 35.1%
active: RXF 393 renal -28.1%

O=C(CSc1nc2ccccc2c(=O)n1-c1ccc(Cl)cc1)Nc1ccc(-c2nc3ccc([N+](=O)[O-])cc3[nH]2)cc1
active: RXF 393 renal -5.28% | OVCAR-4 ovarian -12.1% | T-47D breast 6.69% | BT-549 breast -2.07%
inactive: SNB-19 CNS 48.7% | SK-MEL-5 melanoma 65.3% | NCI/ADR-RES ovarian 61.3% | MDA-MB-435 melanoma 39.6% | SW-620 colon 64.2% | HCC-2998 colon 12.1% | KM12 colon 43%

Cn1cc(-c2nnc(N)nc2-c2c[nH]c3ccccc23)c2cc(Br)cnc21
inactive: SNB-19 CNS 66.6% | T-47D breast 29.4% | BT-549 breast 17% | SW-620 colon 57.8% | MCF7 breast 14% | KM12 colon 51.1%
active: RXF 393 renal -20.1% | SK-MEL-5 melanoma -72.8% | SR leukemia 8.61% | NCI/ADR-RES ovarian -5.86% | MDA-MB-435 melanoma 5.61% | HCC-2998 colon -27%

O=C(Nc1ccc(OCc2ccc(F)cc2)cc1)Nc1ccc(Cl)c(C(F)(F)F)c1
active: RXF 393 renal -24.3% | SK-MEL-5 melanoma -81.4% | NCI/ADR-RES ovarian 4.62% | T-47D breast 6.12% | BT-549 breast -15.9% | MDA-MB-435 melanoma -12.4% | HCC-2998 colon 1.98%
inactive: ACHN renal 14.6% | OVCAR-4 ovarian 19% | SW-620 colon 22.3% | KM12 colon 11.1%

Cc1ccc(COc2ccc(NC(=O)Nc3ccc(Cl)c(C(F)(F)F)c3)cc2)cc1
inactive: RXF 393 renal 75.5% | SNB-19 CNS 75.8% | SK-MEL-5 melanoma 79.9% | ACHN renal 56.8% | CCRF-CEM leukemia 60.7% | OVCAR-4 ovarian 66.4% | NCI/ADR-RES ovarian 84.7% | T-47D breast 33.7% | BT-549 breast 74.4% | MDA-MB-435 melanoma 86.1% | SW-620 colon 86.5% | HCC-2998 colon 83.7%

COc1cc(Nc2nc(O)c(/C=C3\C=Nc4ccccc43)s2)cc(OC)c1OC
active: HOP-92 NSCLC -72.3% | RXF 393 renal -69.2% | SK-MEL-5 melanoma -34.7% | OVCAR-4 ovarian -63.9% | T-47D breast 2.48% | BT-549 breast -41.4% | MDA-MB-435 melanoma -77.1% | SW-620 colon -52.1% | HCC-2998 colon -48.2% | KM12 colon -72.4%
inactive: CCRF-CEM leukemia 14.9% | NCI/ADR-RES ovarian 11.4%

O=C(CC(=O)Nc1ccc(Oc2ncnc3scc(Nc4n[nH]c(=S)s4)c23)cc1)Nc1ccc(Br)cc1
inactive: RXF 393 renal 129% | SK-MEL-5 melanoma 98% | CCRF-CEM leukemia 75.9% | SR leukemia 87% | OVCAR-4 ovarian 106% | NCI/ADR-RES ovarian 103% | T-47D breast 86.3% | BT-549 breast 108% | MDA-MB-435 melanoma 103% | SW-620 colon 101% | HCC-2998 colon 112%

CC1(C)CC(=O)C2=C(C1)N(Cc1ccc(C(=O)O)cc1)C1=C(C(=O)CC(C)(C)C1)C2c1ccc(Cl)cc1
inactive: RXF 393 renal 111% | SK-MEL-5 melanoma 99.9% | ACHN renal 116% | CCRF-CEM leukemia 102% | SR leukemia 99.6% | NCI/ADR-RES ovarian 95.3% | T-47D breast 91.9% | BT-549 breast 93.5% | MDA-MB-435 melanoma 102% | SW-620 colon 101% | MCF7 breast 89.6% | HCC-2998 colon 101% | KM12 colon 108%

O=C(CN1CCN(c2ncnc3c2cnn3-c2ccccc2)CC1)Nc1ccc(Br)cc1
active: SK-MEL-5 melanoma 9.44%
inactive: HOP-92 NSCLC 74.6% | RXF 393 renal 76% | CCRF-CEM leukemia 61.6% | SR leukemia 40.3% | NCI/ADR-RES ovarian 56.1% | T-47D breast 41.6% | BT-549 breast 50% | MDA-MB-435 melanoma 53.2% | SW-620 colon 78.1% | HCT-116 colon 52.5% | HCC-2998 colon 78.8% | KM12 colon 57.5%

CC1[C@H]2[C@H](C[C@H]3[C@@H]4CC=C5c6sc(Nc7cccc(Cl)n7)nc6CC[C@]5(C)[C@H]4CC[C@@]32C)O[C@]12CC[C@@H](C)CO2 (some centres undefined)
active: MCF7 breast -66.6%
inactive: HOP-92 NSCLC 99.6% | RXF 393 renal 123% | SK-MEL-5 melanoma 59.3% | CCRF-CEM leukemia 66.6% | OVCAR-4 ovarian 104% | NCI/ADR-RES ovarian 94% | T-47D breast 68% | BT-549 breast 83.5% | MDA-MB-435 melanoma 75.8% | SW-620 colon 104% | HCT-116 colon 76.3% | HCC-2998 colon 102% | KM12 colon 84.9%

Cc1ccc2c(c1)C(=O)/C(=C/c1ccc([N+](=O)[O-])cc1)S2
inactive: RXF 393 renal 109% | SK-MEL-5 melanoma 95.1% | CCRF-CEM leukemia 109% | SR leukemia 100% | NCI/ADR-RES ovarian 95.3% | T-47D breast 86.3% | BT-549 breast 101% | MDA-MB-435 melanoma 98.9% | SW-620 colon 49.4% | HCC-2998 colon 103% | KM12 colon 105%

CCOC(=O)c1ccc(NC(=O)CSC(CC(=O)c2sc(Nc3ccccn3)nc2C)c2ccccc2F)cc1 (centres undefined)
inactive: NCI/ADR-RES ovarian 10.5% | T-47D breast 13.1%
active: HOP-92 NSCLC -14.5% | RXF 393 renal -12.1% | SK-MEL-5 melanoma 7.25% | CCRF-CEM leukemia 3.92% | BT-549 breast -9.95% | MDA-MB-435 melanoma -10.7% | SW-620 colon 0.242% | MCF7 breast -17.3% | HCC-2998 colon -7.21% | KM12 colon -50.8%
